Data on 19 molecules can be found in paper PMC11062922 (Nature Chemical Biology, 2023).

Read-outs that look alike come from different tables or passages of the source.

Common to all, as to design: species or system human, MV4-11 + K-562 + COLO205 + SK-N-BE2 + OVCAR-8
Assay [1] concerns MAPK7. The settings on record: read-out: apparent Kd; compound concentrations: 100 nM and 1000 nM (sheet 'Samples'), CATDS: 1; n = 1.
The test system of assay [2] is NEK9. To be noted: read-out: apparent Kd; compound concentrations: 100 nM and 1000 nM (sheet 'Samples'), CATDS: 1; n = 1.
Assay [3] deals with MERTK. To be noted: read-out: apparent Kd; compound concentrations:100 nM and 1000 nM (sheet 'Samples'); n = 1.
The subject of assay [4] is NNT. The settings on record: read-out: apparent Kd, n = 1.
The test system of assay [5] is NQO2. The settings on record: read-out: apparent Kd, n = 1.
Assay [6] concerns MCM5. The settings on record: read-out: apparent Kd; compound concentrations:100 nM and 1000 nM (sheet 'Samples'); n = 1.
In assay [7] the test system is NLK. The settings on record: read-out: apparent Kd; compound concentrations:100 nM and 1000 nM (sheet 'Samples'); n = 1.
The subject of assay [8] is TNIK. The settings on record: read-out: apparent Kd; compound concentrations:100 nM and 1000 nM (sheet 'Samples'); n = 1.
The subject of assay [9] is MAPKAPK2. To be noted: read-out: apparent Kd, compound concentrations: 100 nM and 1000 nM (sheet 'Samples'), n = 1.
In assay [10] the test system is NUAK2. The settings on record: read-out: apparent Kd; compound concentrations:100 nM and 1000 nM (sheet 'Samples'); n = 1.
Assay [11] concerns PIK3CG. To be noted: read-out: apparent Kd, n = 1.
For assay [12], the system named is RIOK2. To be noted: read-out: apparent Kd, compound concentrations: 100 nM and 1000 nM (sheet 'Samples'), n = 1.
Assay [13] deals with MTHFD1. To be noted: read-out: apparent Kd; compound concentrations:100 nM and 1000 nM (sheet 'Samples'); n = 1.
In assay [14] the test system is TGFBR1. The settings on record: read-out: apparent Kd, n = 1.
For assay [15], the system named is TGFBR2. To be noted: read-out: apparent Kd; compound concentrations:100 nM and 1000 nM (sheet 'Samples'); n = 1.
Assay [16] deals with MAPK14. The settings on record: read-out: apparent Kd; compound concentrations: 100 nM and 1000 nM (sheet 'Samples'), CATDS: 0.48313667011563999; n = 1.
Assay [17] deals with NQO1. To be noted: read-out: apparent Kd, compound concentrations: 100 nM and 1000 nM (sheet 'Samples'), n = 1.
Assay [18] has as its system MTOR. To be noted: read-out: apparent Kd; compound concentrations: 100 nM and 1000 nM (sheet 'Samples'), CATDS: 7.1154294212896999E-2; n = 1.
Assay [19] concerns PDGFRB. The settings on record: read-out: apparent Kd, compound concentrations: 100 nM and 1000 nM (sheet 'Samples'), n = 1.
The subject of assay [20] is PI4KA. The settings on record: read-out: apparent Kd; compound concentrations: 100 nM and 1000 nM (sheet 'Samples'), CATDS: 9.2469758478665204E-2; n = 1.
Assay [21] has as its system PI4KB. The settings on record: read-out: apparent Kd; compound concentrations: 100 nM and 1000 nM (sheet 'Samples'), CATDS: 6.1584731713773599E-2; n = 1.
The subject of assay [22] is PIK3C2A. The settings on record: read-out: apparent Kd; compound concentrations: 100 nM and 1000 nM (sheet 'Samples'), CATDS: 5.5656712709310899E-2; n = 1.
Assay [23] deals with PIK3C2B. To be noted: read-out: apparent Kd; compound concentrations: 100 nM and 1000 nM (sheet 'Samples'), CATDS: 0.103549921719069; n = 1.
Assay [24] has as its system PIK3CA. The settings on record: read-out: apparent Kd; compound concentrations: 100 nM and 1000 nM (sheet 'Samples'), CATDS: 0.27321348763970998; n = 1.
In assay [25] the test system is PIK3CB. To be noted: read-out: apparent Kd; compound concentrations: 100 nM and 1000 nM (sheet 'Samples'), CATDS: 0.12993654601332599; n = 1.
Assay [26] relates to PIK3CD. To be noted: read-out: apparent Kd; compound concentrations: 100 nM and 1000 nM (sheet 'Samples'), CATDS: 0.40484446782600397; n = 1.
Assay [27] deals with PRKDC. The settings on record: read-out: apparent Kd; compound concentrations: 100 nM and 1000 nM (sheet 'Samples'), CATDS: 5.8127762202415202E-2; n = 1.
Assay [28] relates to MDN1. The settings on record: read-out: apparent Kd; compound concentrations: 100 nM and 1000 nM (sheet 'Samples'), CATDS: 0.24349694063925101; n = 1.
The test system of assay [29] is PIK3C3. The settings on record: read-out: apparent Kd; compound concentrations: 100 nM and 1000 nM (sheet 'Samples'), CATDS: 0.27915457125427801; n = 1.
Setting [30] is: compound concentrations:100 nM and 1000 nM (sheet 'Samples').
[31] abbreviates: compound concentrations: 100 nM and 1000 nM (sheet 'Samples'), CATDS: 1.

`CCOc1cc(C(=O)N2CCC(N3CCN(C)CC3)CC2)ccc1Nc1ncc2c(n1)N(C1CCCC1)c1ccccc1C(=O)N2C` [ERK5-IN-1]: the potency estimated from few doses in assay [1] was 813 nM.

As for `COc1cc(Nc2ncc3c(C)nc(-c4cccc(Oc5ccccc5)c4)n3n2)cc(OC)c1OC` [GW861893X], the potency estimated from few doses in assay [2] was 584 nM.

As for `CS(=O)(=O)CCNCc1nc(-c2ccc3ncnc(Nc4ccc(F)c(Cl)c4)c3c2)cs1.Cl` [GW461104A], the potency estimated from few doses was 1190 nM in assay [3] and 1740 nM in [4] (setting [30]).

On to `CS(=O)(=O)CCNCc1nc(-c2ccc3ncnc(Nc4ccc(OCc5ccccc5)c(Cl)c4)c3c2)cs1.CS(=O)(=O)CCNCc1nc(-c2ccc3ncnc(Nc4ccc(OCc5ccccc5)c(Cl)c4)c3c2)cs1.Cl.Cl` [GW582764A], for which the figures for the potency estimated from few doses in assay [4] (setting [30]) and in assay [5] (setting [30]) were 2020 nM and 1880 nM, respectively.

With `COc1cccc(-c2ccc3c(NC(=O)C4CC4)n[nH]c3n2)c1` [SB-710903], the potency estimated from few doses in [6] is 2020 nM; in [7], 1900 nM; in assay [8], 1640 nM.

Consider `CCS(=O)(=O)c1ccc(OC)c(Nc2nccc(-c3c(-c4cccc(NC(=O)c5c(F)cccc5F)c4)nn4ncccc34)n2)c1` [GSK326180A], for which the potency estimated from few doses in assay [9] (CATDS: 1) is 1390 nM.

As for `COc1ccc(NC(=O)c2ccc(-c3cc(-c4nnc(C)o4)ccc3C)cc2)cc1` [GW595885X], the potency estimated from few doses is 1230 nM in assay [10] and 1410 nM in [11] (setting [30]).

Take `Cn1cnc2c(N)ncnc21` [SKF-97623]: the potency estimated from few doses in assay [5] (setting [31]) was 1300 nM.

As to `COc1cccc(-n2nc(C)c3c(N/N=C(\C)c4ccncc4)ncnc32)c1` [GW809885X], the potency estimated from few doses is 1600 nM in assay [4] (compound concentrations: 100 nM and 1000 nM (sheet 'Samples'), CATDS: 0.46713303896147801); 1200 nM in assay [12] (CATDS: 0.53784196223168101).

With `CCn1c(-c2nonc2N)nc2ccc(F)cc21` [GW785404X], the potency estimated from few doses in assay [5] (setting [31]) is 339 nM.

As for `CCNC(=O)[C@@H]1CCCN2C(=O)CC[C@H](NC(=O)[C@H](Cc3ccc(OP(=O)(O)O)cc3)NC(C)=O)C(=O)N12` [RO0325851-000], the potency estimated from few doses in [13] is 1840 nM.

For the molecule `Cc1ccc(-c2cc(-c3c[nH]nc3-c3ccccn3)ccn2)cc1` [GW684088X], the potency estimated from few doses in assay [5] (setting [30]) is 741 nM; in [14] (setting [30]), 490 nM; in assay [15], 2230 nM.

With `C[C@@H](CS(C)(=O)=O)Nc1ncc2cc(Oc3ccc(F)cc3F)c(=O)n(C)c2n1` [RO5044198-000], the values for the potency estimated from few doses in [16], in [9] (CATDS: 0.45912582310815703) and in [17] (CATDS: 0.21043150555446399) were 88.4 nM, 97.4 nM and 1410 nM, respectively.

For the molecule `CC(=O)N[C@@H](Cc1ccc(OP(=O)(O)O)cc1)C(=O)N[C@H]1CCC(=O)N2CCC[C@@H](C(=O)NC3CCc4ccccc43)N2C1=O` (stereo partly drawn) [RO0324438-000], the potency estimated from few doses in assay [3] was 1220 nM.

`COc1ccc(-c2cc3c(C)nc(N)nc3n([C@H]3CC[C@H](O)CC3)c2=O)cn1` [PFE-PKIS_40]: the potency estimated from few doses in assay [18] was 382 nM; in assay [19] (CATDS: 5.6462124359458001E-2), 1550 nM; in assay [20] it was 96.5 nM; in [21] it was 875 nM; in assay [22], 1720 nM; in assay [23], 55.7 nM. Besides, the potency estimated from few doses is 1.69 nM in assay [24]; 19.7 nM in assay [25]; 0.817 nM in [26]; 1.57 nM in assay [11] (compound concentrations: 100 nM and 1000 nM (sheet 'Samples'), CATDS: 0.28339263062776299); 1260 nM in [27].

On to `COC(=O)Nc1nc2cc(Oc3ccc(NC(=O)Nc4cccc(C(=O)O)c4)cc3)ccc2[nH]1.Cl` [GW701427A], for which the potency estimated from few doses in [17] (CATDS: 1) is 1010 nM.

Consider `Nc1nc(-c2nccs2)c(-c2ccnc3ccccc23)s1` [GW693542X], for which the potency estimated from few doses in assay [28] was 1860 nM; in [29], 1430 nM; in assay [12] (CATDS: 0.23086501182720201), 2090 nM; in assay [14] (compound concentrations: 100 nM and 1000 nM (sheet 'Samples'), CATDS: 0.25129467412206702) it was 1750 nM.

In the case of `c1cc(-c2cnn3nc(N4CCOCC4)ccc23)nc(NC2CC2)n1` [GW708336X], the potency estimated from few doses in assay [17] (CATDS: 1) is 1540 nM.

Regarding `COc1ccc(-c2coc3ncnc(N)c23)cc1` [GW642125X], the potency estimated from few doses in assay [19] (CATDS: 1) is 1540 nM.
